From article PMC12864922, “TDP-43 directly inhibits mRNA accumulation in neurites through modulation of mRNA stability”
The full ranking holds about 9,900 sequences; the median of “r (bound/input frequency ratio)” is about 0.7, and the highest 2% start at about 6.5. This excerpt belongs to a sample that is enriched for the highest values.

B1: ENSMUSG00000043670.217|Diras1|25:29;58:70;94:99;102:106;111:115;225:229 (ssRNA)
RNA: GGGAGUUCUACAGUCCGACGAUCGCUUCGAUAUCCGCAUGCUAGGAUGGGGUGUUCUUGCACCACUUACACAUCUUAGUGAGACCACAGUGUAAGUGGCCCACACACACACACGGGGGGGGCACCUAGACAUUGUGCACACACUCAUACGCUCACACAUUUCAGGGGUGGGUGACACAGGCCUGUCUGAUGAGCACCAGGUCUGUUCCAGGCUGUGGCAAGCUGGCUCCUGGCUCAGAAGUGACAAAGCUGCAGUACAGAGGCCUCACACACAGGUCAUCACCUCACAGUGGCUACAGACCAGCUCUUGCGGUCGCACUAGUGUGGAAUUCUCGGGUGUCAAGG
B2: ENSMUSG00000042529.424|Kcnj12|1:5;17:27;50:55;212:216 (ssRNA)
RNA: GGGAGUUCUACAGUCCGACGAUCGCUUCGAUAUCCGCAUGCUACACACGAGGUCCCAGGCACACACAUACUGAAUGUCAGUGGCUUGGGUGCACACACGAGAGAGAGAGAGAGAGAGAGAGAGAGAGAGAGAGAGAGAGAGAGAGAGAGCUGCACAGGAUGAAGCAGCUGCCCUGAGCCCAUCUGGUGCUGUGCACCUGGUCCUUGUCCAGCCGAGGGCCUGGGGGCAGAAGAACACACCAUAGGGAGGCCCUUCAUACGGUGUCUGCCCUAUGUGAGGUCAUAGAAUGUUAAAUCUAUUUUACUCUUGCGGUCGCACUAGUGUGGAAUUCUCGGGUGUCAAGG
B3: ENSMUSG00000042529.420|Kcnj12|1:11;16:21;25:29;41:51;74:79;236:240 (ssRNA)
RNA: GGGAGUUCUACAGUCCGACGAUCGCUUCGAUAUCCGCAUGCUACACACACACACAACAACACACAGGCACACGAGGUCCCAGGCACACACAUACUGAAUGUCAGUGGCUUGGGUGCACACACGAGAGAGAGAGAGAGAGAGAGAGAGAGAGAGAGAGAGAGAGAGAGAGAGAGCUGCACAGGAUGAAGCAGCUGCCCUGAGCCCAUCUGGUGCUGUGCACCUGGUCCUUGUCCAGCCGAGGGCCUGGGGGCAGAAGAACACACCAUAGGGAGGCCCUUCAUACGGUGUCUGCCCUAUGUGAGGCUCUUGCGGUCGCACUAGUGUGGAAUUCUCGGGUGUCAAGG
B4: ENSMUSG00000042529.426|Kcnj12|5:15;38:43;200:204 (ssRNA)
RNA: GGGAGUUCUACAGUCCGACGAUCGCUUCGAUAUCCGCAUGCUACAGGCACACACAUACUGAAUGUCAGUGGCUUGGGUGCACACACGAGAGAGAGAGAGAGAGAGAGAGAGAGAGAGAGAGAGAGAGAGAGAGAGAGCUGCACAGGAUGAAGCAGCUGCCCUGAGCCCAUCUGGUGCUGUGCACCUGGUCCUUGUCCAGCCGAGGGCCUGGGGGCAGAAGAACACACCAUAGGGAGGCCCUUCAUACGGUGUCUGCCCUAUGUGAGGUCAUAGAAUGUUAAAUCUAUUUUAAACGGUGAAACUCUCUUGCGGUCGCACUAGUGUGGAAUUCUCGGGUGUCAAGG
B5: ENSMUSG00000042529.425|Kcnj12|11:21;44:49;206:210 (ssRNA)
RNA: GGGAGUUCUACAGUCCGACGAUCGCUUCGAUAUCCGCAUGCUAAGGUCCCAGGCACACACAUACUGAAUGUCAGUGGCUUGGGUGCACACACGAGAGAGAGAGAGAGAGAGAGAGAGAGAGAGAGAGAGAGAGAGAGAGAGAGCUGCACAGGAUGAAGCAGCUGCCCUGAGCCCAUCUGGUGCUGUGCACCUGGUCCUUGUCCAGCCGAGGGCCUGGGGGCAGAAGAACACACCAUAGGGAGGCCCUUCAUACGGUGUCUGCCCUAUGUGAGGUCAUAGAAUGUUAAAUCUAUUUUAAACGGUCUCUUGCGGUCGCACUAGUGUGGAAUUCUCGGGUGUCAAGG
B6: ENSMUSG00000042529.421|Kcnj12|1:5;10:15;19:23;35:45;68:73;230:234 (ssRNA)
RNA: GGGAGUUCUACAGUCCGACGAUCGCUUCGAUAUCCGCAUGCUACACACAACAACACACAGGCACACGAGGUCCCAGGCACACACAUACUGAAUGUCAGUGGCUUGGGUGCACACACGAGAGAGAGAGAGAGAGAGAGAGAGAGAGAGAGAGAGAGAGAGAGAGAGAGCUGCACAGGAUGAAGCAGCUGCCCUGAGCCCAUCUGGUGCUGUGCACCUGGUCCUUGUCCAGCCGAGGGCCUGGGGGCAGAAGAACACACCAUAGGGAGGCCCUUCAUACGGUGUCUGCCCUAUGUGAGGUCAUAGCUCUUGCGGUCGCACUAGUGUGGAAUUCUCGGGUGUCAAGG
B7: ENSMUSG00000042529.423|Kcnj12|7:11;23:33;56:61;218:222 (ssRNA)
RNA: GGGAGUUCUACAGUCCGACGAUCGCUUCGAUAUCCGCAUGCUAGUGAGGCACACGAGGUCCCAGGCACACACAUACUGAAUGUCAGUGGCUUGGGUGCACACACGAGAGAGAGAGAGAGAGAGAGAGAGAGAGAGAGAGAGAGAGAGAGAGAGAGCUGCACAGGAUGAAGCAGCUGCCCUGAGCCCAUCUGGUGCUGUGCACCUGGUCCUUGUCCAGCCGAGGGCCUGGGGGCAGAAGAACACACCAUAGGGAGGCCCUUCAUACGGUGUCUGCCCUAUGUGAGGUCAUAGAAUGUUAAAUCUCUCUUGCGGUCGCACUAGUGUGGAAUUCUCGGGUGUCAAGG
B8: ENSMUSG00000042529.419|Kcnj12|1:17;22:27;31:35;47:57;80:85;242:246 (ssRNA)
RNA: GGGAGUUCUACAGUCCGACGAUCGCUUCGAUAUCCGCAUGCUACACACACACACACACACAACAACACACAGGCACACGAGGUCCCAGGCACACACAUACUGAAUGUCAGUGGCUUGGGUGCACACACGAGAGAGAGAGAGAGAGAGAGAGAGAGAGAGAGAGAGAGAGAGAGAGAGAGCUGCACAGGAUGAAGCAGCUGCCCUGAGCCCAUCUGGUGCUGUGCACCUGGUCCUUGUCCAGCCGAGGGCCUGGGGGCAGAAGAACACACCAUAGGGAGGCCCUUCAUACGGUGUCUGCCCUAUCUCUUGCGGUCGCACUAGUGUGGAAUUCUCGGGUGUCAAGG
B9: ENSMUSG00000042529.427|Kcnj12|1:9;32:37;194:198 (ssRNA)
RNA: GGGAGUUCUACAGUCCGACGAUCGCUUCGAUAUCCGCAUGCUACACACAUACUGAAUGUCAGUGGCUUGGGUGCACACACGAGAGAGAGAGAGAGAGAGAGAGAGAGAGAGAGAGAGAGAGAGAGAGAGAGCUGCACAGGAUGAAGCAGCUGCCCUGAGCCCAUCUGGUGCUGUGCACCUGGUCCUUGUCCAGCCGAGGGCCUGGGGGCAGAAGAACACACCAUAGGGAGGCCCUUCAUACGGUGUCUGCCCUAUGUGAGGUCAUAGAAUGUUAAAUCUAUUUUAAACGGUGAAACUGGAGAACUCUUGCGGUCGCACUAGUGUGGAAUUCUCGGGUGUCAAGG
B10: ENSMUSG00000042529.422|Kcnj12|4:9;13:17;29:39;62:67;224:228 (ssRNA)
RNA: GGGAGUUCUACAGUCCGACGAUCGCUUCGAUAUCCGCAUGCUAACAACACACAGGCACACGAGGUCCCAGGCACACACAUACUGAAUGUCAGUGGCUUGGGUGCACACACGAGAGAGAGAGAGAGAGAGAGAGAGAGAGAGAGAGAGAGAGAGAGAGAGAGCUGCACAGGAUGAAGCAGCUGCCCUGAGCCCAUCUGGUGCUGUGCACCUGGUCCUUGUCCAGCCGAGGGCCUGGGGGCAGAAGAACACACCAUAGGGAGGCCCUUCAUACGGUGUCUGCCCUAUGUGAGGUCAUAGAAUGUUCUCUUGCGGUCGCACUAGUGUGGAAUUCUCGGGUGUCAAGG

Each binder was assayed against TDP-43 (Homo sapiens, UniProt Q13148 1-414) (assay: RNA Bind-n-Seq with designed 260-mer pool; 25 mM Tris-HCl, 150 mM KCl, 3 mM MgCl2, BSA (printed 500 mg/mL), 20 units/mL SUPERase IN; pH not stated; 500 nM RNA pool, 1 h, 4 C; TDP-43 5, 50, 500 nM; high values mean tight binding). Settings: protein: recombinant; tags: SBP (GST cleaved off with PreScission; pGEX-GST-SBP).
TDP-43, sequence (Q13148 whole entry): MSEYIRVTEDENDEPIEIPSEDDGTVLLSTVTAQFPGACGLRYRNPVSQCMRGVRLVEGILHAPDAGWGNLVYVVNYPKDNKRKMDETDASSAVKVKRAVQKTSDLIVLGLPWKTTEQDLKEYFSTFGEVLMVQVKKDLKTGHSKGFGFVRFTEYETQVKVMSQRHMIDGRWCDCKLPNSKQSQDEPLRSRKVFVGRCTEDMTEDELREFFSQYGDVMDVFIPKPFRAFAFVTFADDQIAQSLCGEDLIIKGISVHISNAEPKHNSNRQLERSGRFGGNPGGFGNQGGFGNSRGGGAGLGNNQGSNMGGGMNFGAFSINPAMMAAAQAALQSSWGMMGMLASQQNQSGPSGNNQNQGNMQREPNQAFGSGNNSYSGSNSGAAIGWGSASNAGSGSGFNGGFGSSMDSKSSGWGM
Summary of the method: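 Streptavidin beads captured recombinant SBP-tagged TDP-43 at 5, 50 or 500 nM, and the beads were incubated for 1 h at 4 °C with 500 nM of an in vitro-transcribed pool of 260-nt 3′ UTR oligos in 25 mM Tris-HCl, 150 mM KCl, 3 mM MgCl2, BSA and SUPERase IN. After washing, bound RNA was eluted with biotin, reverse transcribed, PCR-amplified and sequenced. Binding is reported as R, the mapped-read-normalized abundance of each oligo in the bound sample divided by its abundance in the input. Two independent protein batches served as duplicates.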
For B1, the binding signal was 0.883 R (bound/input frequency ratio).
For B2, the binding signal was 6.55 R (bound/input frequency ratio).
For B3, the binding signal was 4.97 R (bound/input frequency ratio).
In the case of B4, the binding signal is reported as 5.67 R (bound/input frequency ratio).
With B5 the binding signal was 6.2 R (bound/input frequency ratio).
In the case of B6, the binding signal is reported as 7.21 R (bound/input frequency ratio).
With B7 the binding signal was 7.58 R (bound/input frequency ratio).
B8 was tested, and the binding signal was 6.45 R (bound/input frequency ratio).
B9 was tested, and the binding signal was 5.49 R (bound/input frequency ratio).
B10 was tested, and the binding signal was 6.32 R (bound/input frequency ratio).
